A number with no mark means an inactive call.
Tests used:
Assay in all cases: log2 ratio of Biotin-Ahx-Ub-VS probe labelling (fragment/DMSO); higher = less target engagement (more negative = stronger competition), active = hit call of the paper (q ≤ 0.05, log2 ratio ≤ -1)
Settings in all cases: compound concentration: 200 uM; treatment time: 3 h
USP19 = molecular target: T1, USP19 (UniProt O94966)
T1 sequence (whole entry): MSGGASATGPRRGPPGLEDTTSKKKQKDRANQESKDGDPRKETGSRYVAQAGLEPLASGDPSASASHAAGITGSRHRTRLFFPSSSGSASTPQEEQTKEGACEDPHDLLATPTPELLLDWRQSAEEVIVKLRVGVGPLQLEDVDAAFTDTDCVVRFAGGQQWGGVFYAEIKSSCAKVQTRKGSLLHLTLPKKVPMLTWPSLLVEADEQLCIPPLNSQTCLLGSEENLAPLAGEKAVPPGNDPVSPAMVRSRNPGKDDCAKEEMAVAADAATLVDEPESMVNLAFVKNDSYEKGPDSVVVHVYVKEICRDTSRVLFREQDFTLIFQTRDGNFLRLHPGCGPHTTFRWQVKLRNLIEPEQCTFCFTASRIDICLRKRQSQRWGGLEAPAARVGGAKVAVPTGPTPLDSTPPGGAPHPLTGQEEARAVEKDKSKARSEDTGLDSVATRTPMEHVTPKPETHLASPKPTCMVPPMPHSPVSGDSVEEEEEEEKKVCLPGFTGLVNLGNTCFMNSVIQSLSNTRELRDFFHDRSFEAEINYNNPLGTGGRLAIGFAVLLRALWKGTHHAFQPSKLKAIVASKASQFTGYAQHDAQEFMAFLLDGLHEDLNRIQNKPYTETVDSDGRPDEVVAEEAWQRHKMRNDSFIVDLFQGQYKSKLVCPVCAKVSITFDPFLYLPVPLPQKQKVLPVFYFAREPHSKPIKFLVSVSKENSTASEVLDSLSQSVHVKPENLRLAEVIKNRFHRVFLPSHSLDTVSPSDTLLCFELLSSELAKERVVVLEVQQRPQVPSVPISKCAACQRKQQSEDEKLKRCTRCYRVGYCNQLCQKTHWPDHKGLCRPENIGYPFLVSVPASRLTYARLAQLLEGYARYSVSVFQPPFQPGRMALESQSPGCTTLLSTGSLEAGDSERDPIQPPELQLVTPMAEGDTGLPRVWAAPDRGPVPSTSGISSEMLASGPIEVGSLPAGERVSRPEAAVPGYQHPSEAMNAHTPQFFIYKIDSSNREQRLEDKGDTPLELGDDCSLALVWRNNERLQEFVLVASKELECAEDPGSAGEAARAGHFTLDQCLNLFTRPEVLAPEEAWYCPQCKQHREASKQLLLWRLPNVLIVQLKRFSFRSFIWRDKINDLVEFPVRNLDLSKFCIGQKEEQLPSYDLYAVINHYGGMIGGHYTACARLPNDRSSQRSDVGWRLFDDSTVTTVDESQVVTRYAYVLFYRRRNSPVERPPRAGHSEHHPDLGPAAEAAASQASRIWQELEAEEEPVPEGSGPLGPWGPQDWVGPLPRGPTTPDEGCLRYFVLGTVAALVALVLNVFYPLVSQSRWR
Procedure, shortened: (§1)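 HEK293T lysate in Tris/CHAPS/IGEPAL buffer with protease inhibitors (495 µg per sample) was given fragment at 200 µM or vehicle for 3 h, in triplicate. It then received Biotin-Ahx-Ub-VS at 0.5 µM final for 1 h. Labelled DUBs were NeutrAvidin-enriched, digested with LysC and trypsin, and run by diaPASEF LC-MS/MS. Values are average log2 fragment/vehicle ratios by unpaired t-test on global-median-normalised Spectronaut quantities of proteins with ≥2 unique peptides.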

USP22 = molecular target: T2, USP22 (UniProt Q9UPT9)
T2 sequence (whole entry): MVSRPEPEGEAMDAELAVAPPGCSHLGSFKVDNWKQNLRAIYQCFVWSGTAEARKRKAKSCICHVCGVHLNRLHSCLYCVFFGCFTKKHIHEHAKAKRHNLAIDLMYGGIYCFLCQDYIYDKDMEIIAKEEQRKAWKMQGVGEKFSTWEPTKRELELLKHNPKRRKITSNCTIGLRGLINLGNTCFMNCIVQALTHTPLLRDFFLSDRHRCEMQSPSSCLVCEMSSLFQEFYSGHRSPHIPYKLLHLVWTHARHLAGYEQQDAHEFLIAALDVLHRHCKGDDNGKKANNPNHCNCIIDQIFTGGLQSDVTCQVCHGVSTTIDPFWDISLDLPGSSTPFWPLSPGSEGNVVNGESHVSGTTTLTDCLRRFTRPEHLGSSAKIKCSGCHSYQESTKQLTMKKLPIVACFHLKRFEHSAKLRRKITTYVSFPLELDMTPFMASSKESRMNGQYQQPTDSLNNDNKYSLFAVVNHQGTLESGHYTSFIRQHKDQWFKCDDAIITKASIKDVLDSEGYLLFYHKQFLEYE
Procedure, shortened: as §1

USP24 = USP24 (UniProt Q9UPU5)
Procedure, shortened: as §1

USP25 = molecular target: T3, USP25 (UniProt Q9UHP3)
T3 sequence (whole entry): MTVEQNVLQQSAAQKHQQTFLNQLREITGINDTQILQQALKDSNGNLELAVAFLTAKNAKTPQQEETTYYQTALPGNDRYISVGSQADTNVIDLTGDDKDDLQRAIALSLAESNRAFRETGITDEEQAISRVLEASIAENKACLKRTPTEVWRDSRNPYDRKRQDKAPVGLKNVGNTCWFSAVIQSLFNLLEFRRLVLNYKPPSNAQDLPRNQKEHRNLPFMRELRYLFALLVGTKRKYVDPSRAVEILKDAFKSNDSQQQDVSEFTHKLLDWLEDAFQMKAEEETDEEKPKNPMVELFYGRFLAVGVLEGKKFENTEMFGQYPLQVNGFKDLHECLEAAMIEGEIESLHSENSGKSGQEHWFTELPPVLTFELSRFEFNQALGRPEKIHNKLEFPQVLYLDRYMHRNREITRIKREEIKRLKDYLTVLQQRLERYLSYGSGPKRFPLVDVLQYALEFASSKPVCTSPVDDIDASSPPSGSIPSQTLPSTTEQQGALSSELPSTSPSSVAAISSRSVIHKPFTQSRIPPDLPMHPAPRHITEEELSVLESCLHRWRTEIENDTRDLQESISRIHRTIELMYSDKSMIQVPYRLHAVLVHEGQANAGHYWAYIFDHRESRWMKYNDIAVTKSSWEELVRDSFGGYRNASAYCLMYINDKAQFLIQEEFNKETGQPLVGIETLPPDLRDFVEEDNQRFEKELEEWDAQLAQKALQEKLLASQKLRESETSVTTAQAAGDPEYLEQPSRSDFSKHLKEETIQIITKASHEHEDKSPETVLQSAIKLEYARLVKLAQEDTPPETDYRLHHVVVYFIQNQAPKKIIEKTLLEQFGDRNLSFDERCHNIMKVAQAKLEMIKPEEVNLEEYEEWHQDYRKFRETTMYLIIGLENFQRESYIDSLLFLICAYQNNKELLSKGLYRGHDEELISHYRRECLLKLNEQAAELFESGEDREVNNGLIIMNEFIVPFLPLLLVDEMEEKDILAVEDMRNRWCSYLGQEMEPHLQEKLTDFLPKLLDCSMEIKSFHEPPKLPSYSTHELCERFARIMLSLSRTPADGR
Procedure, shortened: as §1

USP28 = molecular target: T4, USP28 (UniProt Q96RU2)
T4 sequence (whole entry): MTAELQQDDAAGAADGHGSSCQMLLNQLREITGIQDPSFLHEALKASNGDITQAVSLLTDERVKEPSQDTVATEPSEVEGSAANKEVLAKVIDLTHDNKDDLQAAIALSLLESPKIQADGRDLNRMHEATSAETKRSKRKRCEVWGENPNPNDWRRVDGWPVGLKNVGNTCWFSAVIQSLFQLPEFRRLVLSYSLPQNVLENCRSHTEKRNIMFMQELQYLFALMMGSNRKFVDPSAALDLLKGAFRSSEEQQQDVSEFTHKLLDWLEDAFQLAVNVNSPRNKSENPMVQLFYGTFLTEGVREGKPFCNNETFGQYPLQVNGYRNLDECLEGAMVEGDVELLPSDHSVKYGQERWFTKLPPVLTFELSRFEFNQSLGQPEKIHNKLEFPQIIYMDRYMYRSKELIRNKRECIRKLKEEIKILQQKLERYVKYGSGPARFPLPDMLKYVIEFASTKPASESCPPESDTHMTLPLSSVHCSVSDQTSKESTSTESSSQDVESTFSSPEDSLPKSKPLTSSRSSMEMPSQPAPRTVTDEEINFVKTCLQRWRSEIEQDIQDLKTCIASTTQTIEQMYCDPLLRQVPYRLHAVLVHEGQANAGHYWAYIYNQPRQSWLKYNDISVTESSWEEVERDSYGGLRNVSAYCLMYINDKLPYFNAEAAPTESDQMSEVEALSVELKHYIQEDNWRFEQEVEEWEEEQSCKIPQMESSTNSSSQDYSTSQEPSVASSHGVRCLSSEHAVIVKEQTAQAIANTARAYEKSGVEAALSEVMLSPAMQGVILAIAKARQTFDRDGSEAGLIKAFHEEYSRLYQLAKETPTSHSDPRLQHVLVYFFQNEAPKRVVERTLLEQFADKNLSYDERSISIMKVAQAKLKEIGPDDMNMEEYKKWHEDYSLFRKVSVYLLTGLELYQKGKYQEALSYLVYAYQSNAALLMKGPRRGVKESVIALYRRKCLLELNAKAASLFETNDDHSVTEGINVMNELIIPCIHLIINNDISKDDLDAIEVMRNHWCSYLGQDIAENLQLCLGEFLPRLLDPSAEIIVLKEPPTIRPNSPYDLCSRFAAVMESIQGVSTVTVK
Procedure, shortened: as §1

Sequence of USP24 (Q9UPU5 whole entry): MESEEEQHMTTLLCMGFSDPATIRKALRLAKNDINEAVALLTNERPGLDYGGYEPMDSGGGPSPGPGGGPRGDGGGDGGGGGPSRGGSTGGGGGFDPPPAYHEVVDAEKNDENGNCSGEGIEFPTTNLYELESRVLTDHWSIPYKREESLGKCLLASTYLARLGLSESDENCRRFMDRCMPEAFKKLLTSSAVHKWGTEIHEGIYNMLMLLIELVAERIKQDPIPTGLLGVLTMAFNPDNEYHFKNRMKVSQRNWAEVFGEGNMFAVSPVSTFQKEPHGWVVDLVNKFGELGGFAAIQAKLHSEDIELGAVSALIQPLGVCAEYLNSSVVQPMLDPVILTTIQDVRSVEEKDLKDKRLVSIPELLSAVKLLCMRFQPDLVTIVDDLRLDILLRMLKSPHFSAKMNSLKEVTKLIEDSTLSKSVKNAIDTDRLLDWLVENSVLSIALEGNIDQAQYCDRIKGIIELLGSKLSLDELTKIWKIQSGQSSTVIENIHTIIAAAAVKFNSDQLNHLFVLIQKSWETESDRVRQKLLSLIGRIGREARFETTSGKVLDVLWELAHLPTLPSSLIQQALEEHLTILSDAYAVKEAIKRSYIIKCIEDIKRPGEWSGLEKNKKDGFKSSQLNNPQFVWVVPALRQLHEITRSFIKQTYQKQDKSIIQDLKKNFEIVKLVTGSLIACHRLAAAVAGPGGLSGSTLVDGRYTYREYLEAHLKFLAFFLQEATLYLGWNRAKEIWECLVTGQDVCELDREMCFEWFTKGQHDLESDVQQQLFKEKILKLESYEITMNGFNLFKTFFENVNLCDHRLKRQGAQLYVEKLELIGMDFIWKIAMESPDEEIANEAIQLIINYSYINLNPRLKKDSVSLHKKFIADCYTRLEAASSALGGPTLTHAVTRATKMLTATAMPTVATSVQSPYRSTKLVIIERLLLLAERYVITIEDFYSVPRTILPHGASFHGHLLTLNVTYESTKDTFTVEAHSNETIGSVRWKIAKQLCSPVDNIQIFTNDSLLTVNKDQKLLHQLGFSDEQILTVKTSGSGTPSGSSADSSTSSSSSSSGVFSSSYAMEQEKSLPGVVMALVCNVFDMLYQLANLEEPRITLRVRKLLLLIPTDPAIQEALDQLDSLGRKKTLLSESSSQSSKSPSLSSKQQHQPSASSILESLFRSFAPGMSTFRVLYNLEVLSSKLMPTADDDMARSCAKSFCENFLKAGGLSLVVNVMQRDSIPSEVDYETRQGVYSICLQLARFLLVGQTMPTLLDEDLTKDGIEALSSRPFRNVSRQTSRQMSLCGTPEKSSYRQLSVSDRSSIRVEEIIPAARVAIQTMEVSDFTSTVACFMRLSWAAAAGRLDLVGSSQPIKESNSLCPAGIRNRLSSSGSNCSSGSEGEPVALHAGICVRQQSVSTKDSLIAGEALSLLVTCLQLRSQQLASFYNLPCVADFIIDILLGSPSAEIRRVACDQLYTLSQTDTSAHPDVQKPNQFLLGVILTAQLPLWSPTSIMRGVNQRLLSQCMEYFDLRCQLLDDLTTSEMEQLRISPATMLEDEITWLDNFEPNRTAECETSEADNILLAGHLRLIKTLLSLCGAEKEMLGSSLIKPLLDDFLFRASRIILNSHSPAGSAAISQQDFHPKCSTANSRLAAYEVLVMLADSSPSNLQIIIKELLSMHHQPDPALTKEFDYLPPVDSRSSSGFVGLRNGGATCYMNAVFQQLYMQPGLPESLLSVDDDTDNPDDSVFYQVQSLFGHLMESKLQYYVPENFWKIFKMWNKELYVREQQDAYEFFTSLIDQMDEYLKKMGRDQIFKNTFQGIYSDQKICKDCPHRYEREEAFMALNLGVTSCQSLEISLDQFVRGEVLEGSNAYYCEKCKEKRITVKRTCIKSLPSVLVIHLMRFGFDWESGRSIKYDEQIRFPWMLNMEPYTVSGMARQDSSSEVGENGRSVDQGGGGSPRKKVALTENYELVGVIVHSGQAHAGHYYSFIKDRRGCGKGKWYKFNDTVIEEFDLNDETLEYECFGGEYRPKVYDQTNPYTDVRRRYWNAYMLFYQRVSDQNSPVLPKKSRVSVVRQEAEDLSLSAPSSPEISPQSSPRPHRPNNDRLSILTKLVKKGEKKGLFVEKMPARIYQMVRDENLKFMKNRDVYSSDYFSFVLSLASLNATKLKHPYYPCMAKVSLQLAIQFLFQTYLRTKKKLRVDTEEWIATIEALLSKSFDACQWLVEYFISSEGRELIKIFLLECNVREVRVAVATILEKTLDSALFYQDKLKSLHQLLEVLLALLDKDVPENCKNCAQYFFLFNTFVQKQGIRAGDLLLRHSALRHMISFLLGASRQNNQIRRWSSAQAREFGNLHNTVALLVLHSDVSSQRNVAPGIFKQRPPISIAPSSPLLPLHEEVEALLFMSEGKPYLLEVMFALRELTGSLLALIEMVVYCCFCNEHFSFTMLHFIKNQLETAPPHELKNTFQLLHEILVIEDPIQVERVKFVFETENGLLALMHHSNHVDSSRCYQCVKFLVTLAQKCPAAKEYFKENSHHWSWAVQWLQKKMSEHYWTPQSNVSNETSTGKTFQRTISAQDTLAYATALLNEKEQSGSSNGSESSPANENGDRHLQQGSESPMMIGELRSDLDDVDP

CCC1c2ccsc2CCN1C(=O)CCl (stereo not given)
log2 ratio of Biotin-Ahx-Ub-VS probe labelling (USP19): -0.544 | log2 ratio of Biotin-Ahx-Ub-VS probe labelling (USP22): 0.0245 | log2 ratio of Biotin-Ahx-Ub-VS probe labelling (USP24): -1.31 (active) | log2 ratio of Biotin-Ahx-Ub-VS probe labelling (USP25): -0.177 | log2 ratio of Biotin-Ahx-Ub-VS probe labelling (USP28): -0.461
